# Test results taken from PubChem BioAssay AID893 (National Center for Advancing Translational Sciences (NCATS), 2007).
# Out of some 75,000 compounds screened, about 5,700 (7.6%) were called active. Roughly 7% stayed inconclusive and do not appear here. The call rests on the fitted dose curve; in most records, active means well fitted inhibition curve with a large enough effect; inconclusive means small, poorly fitted or top-dose-only effect; inactive means no such curve, though single readings can be large or run the other way. The full list was thinned out, with actives kept by preference.
# Target: 3-hydroxyacyl-CoA dehydrogenase type-2 (Homo sapiens) (UniProt Q99714)
# Experiment: qHTS Assay for Inhibitors of HSD17B4, hydroxysteroid (17-beta) dehydrogenase 4; further: nearly all actives have a fitted effect of over 70% in size
# Settings: recombinant HSD17B10, NADH fluorescence kinetic; series mostly up to 57.1 µM; activity change, negative = inhibition: at the top concentration
# Excerpt: Assay Overview: NIH Molecular Libraries Screening Centers Network [MLSCN] NIH Chemical Genomics Center [NCGC] Structural Genomics Consortium [SGC] Grant number: None HADH2: Hydroxyacyl-Coenzyme A dehydrogenase, type II, was supplied by researchers at the Structural Genomics Consortium, Oxford University lab (PI Udo Oppermann). The mitochondrial enzyme 17-hydroxysteroid dehydrogenase type 10 (HSD17-10) previously classified as type II hydroxyacyl-CoA dehydrogenase (HADH2) catalyzes the NAD+ dependent oxidation of a variety of substrates including acyl-CoAs, androgens and neurosteroids as well as bile acids(Shafqat N, Marschall HU, Filling C, et al. Biochemical Journal. 2003;376(Pt 1):49-60). […] The enzyme was produced by E.coli fermentation as His-tagged recombinant for the purpose of X-ray structure determination, and had been mass-spectrometry characterized. Inhibition of HADH2 activity was screened by utilizing beta-hydroxybutyryl coenzyme A as an electron donor and NAD+ as an electron acceptor/cofactor. An increase in the fluorescence intensity due to conversion of NAD+ to NADH was used to measure the enzyme activity.
# Assay Protocol: Buffer: 100 mM Tris-HCl pH 9.0, containing 0.01 % Tween-20. Reagents/Controls: Buffer in columns 3 and 4 as negative control (no enzyme). Substrate/cofactor solution: 1 mM NAD+ and 90 uM beta-hydroxybutyryl coenzyme A (Sigma-Aldrich, St. Louis, MO) final concentrations dispensed throughout the plate. Enzyme: 20 nM HADH2 final concentration in columns 1, 2, 5-48. Column 1 is neutral (100% activity). Column 2 contained titration of apomorphine (Sigma-Aldrich, A 4393, PubChem CID 2215, top concentration 500 uM, then 1:2 dilution in duplicate) Assay Steps: Three uL of enzyme were dispensed to 1536-well Greiner black solid bottom plates. Compounds and controls (23 nL) were transferred via Kalypsys PinTool. The plates were incubated for 15 min at room temperature, and then 1 uL of substrate/cofactor solution was added to start the reaction. The plates were immediately transferred to and read every 30 seconds for 4 min on ViewLux High-throughput CCD imager (Perkin-Elmer) using 360 nm excitation and 450 nm emission fluorescence protocol. The fluorescence intensity difference between the last and the first time points was used to compute reaction progress.
# On the % scale 0 is the no-effect control and ±100 the full control effect; potency means the concentration at half of the fitted maximal effect.
SMILES,Potency,"activity change, negative = inhibition"
COc1ccccc1CNc1ncnc2ccc(-c3c(C)noc3C)cc12,–,-0.171% (inactive)
CC(=O)Nc1cccc(-c2cnc3ccccc3n2)c1,–,-2.86% (inactive)
CCOc1ccc(C(=O)N(Cc2ccc(N(C)C)cc2)C2CCS(=O)(=O)C2)cc1 (stereo unspecified),–,9.23% (inactive)
CCOc1ccc(N=C2SC(C(=O)O)CC(=O)N2C)cc1 (stereo unspecified),–,-5.63% (inactive)
COC(=O)c1ccc2c(=O)n(CC3CCCO3)c(=S)[nH]c2c1 (stereo unspecified),–,-2.48% (inactive)
COc1ccccc1NC(=O)CSc1nc2sc(C)c(C)c2c(=O)n1Cc1ccco1,–,-11.5% (inactive)
O=c1oc2cc(O)ccc2cc1-c1ccc(F)cc1,inactive,–
O=C(O)C(O)[C@@](O)(Cc1ccc(O)cc1)C(=O)O (stereo partly specified),–,-0.363% (inactive)
CC1CCCC(NC(=O)CSc2nccn2C)C1C (stereo unspecified),–,2.63% (inactive)
Cc1ccc(C)n1C(Cc1ccccc1)C(=O)O (stereo unspecified),10 µM (active),–
O=C(C(Cc1ccccc1)n1cccc1)N1CCN(C2CCCCC2)CC1 (stereo unspecified),–,-2.66% (inactive)
CCCC(=O)Nc1cc(OCC)c(NC(=O)NC2CCCCC2)cc1OCC,–,10.6% (inactive)
CC(=O)Nc1nc(C)c(Cc2ccccc2)c(=O)[nH]1,–,7.09% (inactive)
O=c1ccc2cc(S(=O)(=O)N3CCN(c4ccccc4)CC3)ccc2o1,–,10.5% (inactive)
CNC(=O)c1ccc2nc(NC(C)=O)sc2c1,–,0.612% (inactive)
C[C@@H](Nc1nc(-c2ccccc2)nc2c1oc1ccccc12)C(=O)O,–,-5.05% (inactive)

SMILES,Potency,"activity change, negative = inhibition"
Cc1cccc(NC(=O)CSC(N)=O)c1C,31.6 µM (active),–
CC1C(c2ccccc2)=[N+]([O-])C2(CCCC2)N1O (stereo unspecified),–,-1.86% (inactive)
COc1ccc(C(=O)N(Cc2ccc(N(C)C)cc2)C2CCS(=O)(=O)C2)cc1 (stereo unspecified),–,-23.7% (inactive)
Cc1ccc(Cn2c(C)nc3c(c2=O)c2nc4ccccc4nc2n3Cc2ccco2)cc1,25.1 µM (active),–
Cc1ccccc1CSc1nnc(-c2ccccn2)n1N,–,4.98% (inactive)
Cc1sc2c(c1C)c(=O)n(-c1ccccc1)c1nncn21,–,5.02% (inactive)
COc1cc2c(cc1NC(=O)CN1CCN(S(=O)(=O)c3ccc(F)cc3)CC1)oc1ccccc12,3.16 µM (active),–
CCOc1cc2[nH]c(=S)n(CCCN3CCCC3=O)c(=O)c2cc1OCC,–,-20.1% (inactive)
Cc1cccn2c(=O)c3cc(C(=O)N4COCC4(C)C)n(C)c3nc12,7.94 µM (active),–
Cn1c(C(=O)NCCCN2CCCCC2)cc2sccc21,–,4.89% (inactive)
CCCCOC(=O)c1ccc(N2C(=O)CC(N3CCN(C/C=C/c4ccccc4)CC3)C2=O)cc1 (stereo unspecified),–,-3.57% (inactive)
C/C(O)=C\c1nc(=O)c2c(C)cc(C)nc2n1-c1ccccc1,–,-1.92% (inactive)
CCOc1ccc(OCC)c(NC(=O)CSc2nnc(Cn3cnc4ccccc43)n2C)c1,–,4.22% (inactive)
NC(=O)COc1ccc2c3c(c(=O)oc2c1)CCCCC3,25.1 µM (active),–
COC(=O)c1ccccc1NC(=O)c1ccccc1NS(C)(=O)=O,–,1.63% (inactive)
